Where “and” joins values, the source holds several entries; their conditions need not be identical. Identical values can stand only once. About 83,000 compounds went through this panel and 20% of them were active in at least one assay; those are over-represented in the sample as a whole.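 Assay: single dose, 48 h. Readout: percent growth (0 = no net growth; negative = cell death). Active: <10.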 Calls of active or inactive are those of the source.
What was measured:
Assay in all cases: NCI-60 one-dose screen, 48 h (100 = growth as untreated, 0 = no growth, -100 = all killed)
Details in all cases: 10 µM unless noted
[1] = test system: SR leukemia
[2] = test system: RPMI-8226 leukemia
[3] = test system: OVCAR-8 ovarian
[4] = test system: OVCAR-5 ovarian
[5] = test system: OVCAR-4 ovarian
[6] = test system: SK-OV-3 ovarian
[7] = test system: IGROV1 ovarian
[8] = test system: OVCAR-3 ovarian
[9] = test system: HS 578T breast
[10] = test system: NCI/ADR-RES ovarian

SMILES | growth [1] | growth [2] | growth [3] | growth [4] | growth [5] | growth [6] | growth [7] | growth [8] | growth [9] | growth [10]
COc1cc(CNC(=O)C[C@H](C)CCC=C(C)C)ccc1OCc1cn(-c2ccc(Cl)cc2Cl)nn1 | 79.8% (inactive) | 90.7% (inactive) | 29.3% (inactive) | 91.7% (inactive) | 49.7% (inactive) | 26.1% (inactive) | 72.3% (inactive) | 101% (inactive) | 48.4% (inactive) | 32.9% (inactive)
COc1cc(-c2ccc3ncnc(N4CCc5ccc(Cl)cc54)c3c2)cnc1Cl | 12.3% (inactive) | -4.08% (active) | 37.1% (inactive) | 34.7% (inactive) | 33.3% (inactive) | 17.4% (inactive) | -44.4% (active) | 29.2% (inactive) | 23.5% (inactive) | 26.6% (inactive)
CS(=O)(=O)Nc1cc(-c2ccc3ncnc(N4CCc5cc(F)c(Cl)cc54)c3c2)cnc1Cl | -31.9% (active) | -9.06% (active) | 13.3% (inactive) | 11.1% (inactive) | 10.6% (inactive) | -17.5% (active) | -33.7% (active) | -22.6% (active) | -31.8% (active) | 12.1% (inactive)
COc1ccc(/C=C/c2nc3ccccc3n3c(-c4cccc([N+](=O)[O-])c4)nnc23)cc1 | -33.3% (active) | -18.3% (active) | -43.6% (active) | -59.9% (active) | -14.6% (active) | 25.6% (inactive) | -69% (active) | -77.4% (active) | 12% (inactive) | -27% (active)
S=C(NCCc1ccccc1)Nc1ccc(OCc2nc3ccc(Cl)cc3[nH]2)cc1 | -7.42% (active) | 7.74% (active) | 39.7% (inactive) | 30.5% (inactive) | 32.1% (inactive) | 77.2% (inactive) | 31.4% (inactive) | 34.9% (inactive) | 38.4% (inactive) | 11.7% (inactive)
COc1ccc(NC(=O)CSc2nnc(-c3ccc(-c4nc5ccc(Cl)cc5[nH]4)cc3)o2)cc1 | 18.5% (inactive) | 46.3% (inactive) | 2.41% (active) | 59.8% (inactive) | 33.8% (inactive) | 55% (inactive) | 59.6% (inactive) | 41% (inactive) | 24.7% (inactive) | 48% (inactive)
CCN1C(=O)N(CC)C2NNC(Sc3c(C(=O)O)c4ccccc4n(CCC(C)C)c3=O)=NC21 (stereo not given) | 6.32% (active) | 10.3% (inactive) | 5.92% (active) | 21.4% (inactive) | 46.5% (inactive) | 35.8% (inactive) | 17.3% (inactive) | -25.4% (active) | -14.6% (active) | -35.4% (active)
NC(=O)c1ccc(-c2ccc3ncnc(N4CCc5cc(F)c(Cl)cc54)c3c2)cn1 | 15.2% (inactive) | 48.5% (inactive) | 71.1% (inactive) | 73.5% (inactive) | 88.7% (inactive) | 101% (inactive) | 2.18% (active) | 64.8% (inactive) | 55.4% (inactive) | 74.6% (inactive)
COc1ccc(C(=O)/C=C/c2ccc3c(c2)OCCO3)cc1S(N)(=O)=O | 17.6% (inactive) | 59.2% (inactive) | 40.7% (inactive) | 105% (inactive) | 83.3% (inactive) | 99% (inactive) | 63.6% (inactive) | 68.1% (inactive) | 87% (inactive) | 53.1% (inactive)
O=C(Nc1ccc(Br)cc1)Nc1ccc(-c2ccc3c(c2)NC(=O)/C3=C\c2ccc[nH]2)cc1 | 18.4% (inactive) | 32.2% (inactive) | 35.4% (inactive) | 55.3% (inactive) | 33.9% (inactive) | 77.1% (inactive) | 46.9% (inactive) | 12.3% (inactive) | 56% (inactive) | 25.7% (inactive)
O=C1Nc2cc(-c3ccc(NS(=O)(=O)c4ccc(C(F)(F)F)cc4)cc3)ccc2/C1=C/c1ccc[nH]1 | 4.6% (active) | 26% (inactive) | 57% (inactive) | 45.1% (inactive) | 31.5% (inactive) | 57.7% (inactive) | 61.3% (inactive) | 39.8% (inactive) | 40.6% (inactive) | 40.5% (inactive)
COc1ccc2c(c1)C(Sc1ccc(F)cc1)c1c(nc(N)c(C#N)c1N)O2 (stereo not given) | 38% (inactive) | 71.7% (inactive) | 90.1% (inactive) | 122% (inactive) | 97.8% (inactive) | 122% (inactive) | 70.6% (inactive) | 128% (inactive) | 85.5% (inactive) | 95.3% (inactive)
CC1=C(C(=O)Nc2ccccc2)C(c2ccc3ccccc3c2)n2c(nc3ccccc32)N1 (stereo not given) | 38.4% (inactive) | 40.8% (inactive) | 6.23% (active) | 97.9% (inactive) | -35.4% (active) | 107% (inactive) | 67.4% (inactive) | -21.9% (active) | 40.3% (inactive) | 41.4% (inactive)
CC1CCc2c(sc3nc(SCC(=O)c4cccc(Br)c4)n(-c4ccccc4)c(=O)c23)C1 (stereo not given) | 22.3% (inactive) | 58.8% (inactive) | 19.2% (inactive) | 47.8% (inactive) | 30.6% (inactive) | 58% (inactive) | 33.7% (inactive) | 55.7% (inactive) | 57.7% (inactive) | 35.2% (inactive)
COc1c(B(O)O)cc(F)cc1-c1nc2ccc3[nH]ncc3c2c2c1COCC2 | 43.4% (inactive) | 31.5% (inactive) | 51.5% (inactive) | 90.3% (inactive) | 102% (inactive) | 82.8% (inactive) | 57.8% (inactive) | 64.1% (inactive) | 9.63% (active) | 93.9% (inactive)
O=C(NN1C(=O)/C(=C/C=C/c2ccc([N+](=O)[O-])o2)SC1=S)c1ccncc1 | -24.7% (active) | -28.4% (active) | -37.2% (active) | -98.9% (active) | -97.6% (active) | -99% (active) | -94.9% (active) | -100% (active) | -11% (active) | -4.3% (active)
O=C(/C=C1\C(=O)N(Cc2ccccc2)c2ccccc21)c1cc2ccccc2oc1=O | 22.5% (inactive) | 98.8% (inactive) | 98% (inactive) | 116% (inactive) | 84.5% (inactive) | 109% (inactive) | 67.4% (inactive) | 38.6% (inactive) | 89.3% (inactive) | 91.3% (inactive)
CSc1ccc(OCc2nc3ccccc3n2-c2cccc(NS(C)(=O)=O)c2)cc1 | 82.6% (inactive) and 89.5% (inactive) | 93.7% (inactive) and 91.1% (inactive) | 99.5% (inactive) and 88.4% (inactive) | 130% (inactive) and 117% (inactive) | 93.8% (inactive) and 69.4% (inactive) | 110% (inactive) and 83.5% (inactive) | 95.3% (inactive) and 82.8% (inactive) | 118% (inactive) | 80.9% (inactive) and 65% (inactive) | 96.5% (inactive) and 79.7% (inactive)
O=C1c2cccc3c(N4CCN(c5ccccc5)CC4)ccc(c23)C(=O)N1c1cccc(-c2nn(-c3ccccc3)cc2-c2nc3ccccc3s2)c1 | 90.9% (inactive) | 95.9% (inactive) | 106% (inactive) | 108% (inactive) | 99.9% (inactive) | 97.6% (inactive) | 73.9% (inactive) | 98% (inactive) | 102% (inactive) | 98.3% (inactive)
O=C(CSc1nnc(-c2ccc(-c3nc4ccc(Cl)cc4[nH]3)cc2)o1)Nc1ccc(Cl)cc1 | 0.703% (active) | 8.59% (active) | -31.3% (active) | 49.3% (inactive) | 19.1% (inactive) | 81.1% (inactive) | 51.2% (inactive) | 5.34% (active) | 14.1% (inactive) | 11.4% (inactive)
COc1ccc(-c2nc3ccc(-c4nnc(SCC(=O)Nc5ccc(/C(C)=N\O)cc5)o4)cc3[nH]2)cc1 | 47.9% (inactive) | 36.5% (inactive) | 55.4% (inactive) | 113% (inactive) | 83.3% (inactive) | 80.1% (inactive) | 69.6% (inactive) | 63.3% (inactive) | 6.55% (active) | 108% (inactive)
COc1cc(C=O)ccc1Oc1nc(Nc2ccc(F)cc2)nc(N(C)C)n1 | 70.9% (inactive) and 6.2% (active) | 60% (inactive) and 67% (inactive) | 85.3% (inactive) and 56.7% (inactive) | 100% (inactive) and 105% (inactive) | 56.4% (inactive) and 47.8% (inactive) | 87.6% (inactive) and 122% (inactive) | 96.7% (inactive) and 49.3% (inactive) | 62.1% (inactive) and 78.7% (inactive) | 85.5% (inactive) and 41.5% (inactive) | 81.7% (inactive) and 54.3% (inactive)
COc1ccc(N=Nc2c(N)nn3c(-c4ccc([N+](=O)[O-])cc4)ccnc23)cc1 | 98.2% (inactive) | 94% (inactive) | 107% (inactive) | 113% (inactive) | 92.8% (inactive) | 106% (inactive) | 104% (inactive) | 113% (inactive) | 89% (inactive) | 97.8% (inactive)
Nc1nn2c(-c3cc4cc(Br)ccc4oc3=O)ccnc2c1N=Nc1ccccc1 | 1.69% (active) | 75.2% (inactive) | -14.9% (active) | 16.8% (inactive) | -5.33% (active) | -6.82% (active) | 13.1% (inactive) | 27.1% (inactive) | -20.7% (active) | -16.7% (active)
COc1ccc(NC(=O)Cn2c(/C=C/c3cccc(OC)c3)nc3ccccc3c2=O)cc1 | 77.6% (inactive) | 41.1% (inactive) | 10.4% (inactive) | 40% (inactive) | -30.1% (active) | 44.8% (inactive) | 37.7% (inactive) | 28.5% (inactive) | 9.48% (active) | 35.4% (inactive)

From PubChem BioAssay (NCI)
